Compounds without any hit were thinned out: in the full panel of roughly 83,000, 20% have a hit.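 96-well plates, one dose, 48 hours. Percent growth reported; active if below 10.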 Calls of active or inactive are those of the source.

In the first experiment the test system is HCT-116 colon. Description: NCI-60 one-dose screen, 48 h (100 = growth as untreated, 0 = no growth, -100 = all killed). The settings on record: 10 µM unless noted.
`Nc1nc(-c2ccnc(Cl)c2)nn1-c1nc2ccccc2s1`: the growth was 107% (inactive). Same read-out and setting: the value for `Cc1ccc(S(=O)(=O)N2CCc3ccc(O)c4c3C2Cc2cc(Cl)ccc2-4)cc1` (stereo not given) was 70.9% (inactive); that for `Cc1nc2cc(Nc3nc(NCCO)nc(Nc4ccc(F)cc4)n3)ccc2n1Cc1ccccc1` was 76.5% (inactive); that for `CCC12CCC3c4ccc(O)cc4CCC3C1CC(O)C2O` (stereo not given) was 64.6% (inactive). For `O=c1c2c(=NCCN3CCCC3)cc3c(=O)n(CCCN4CCOCC4)c(=O)c4ccc(c(O)n1CCCN1CCOCC1)c2c4-3`, the growth is 0.411% (active). Take `Nc1cc2[nH]c(=O)c3ccccc3c2cc1Br`: the growth is 77% (inactive). In the case of `O=C1N/C(=C\c2ccccc2)c2ncccc21`, the growth was 101% (inactive). As for `O=C1/C(=C/c2ccccc2F)CNC/C1=C\c1ccccc1F`, the growth is -81.8% (active). As to `COc1ccc(NC(=O)c2ccc3c(c2)nc(-c2ccc(Cl)cc2)n3-c2cc(C(C)(C)C)[nH]n2)cc1`, the growth was 80.7% (inactive). In the case of `Cc1ccc(S(=O)(=O)N2CCc3ccc(O)c4c3C2Cc2ccc3c(c2-4)OCO3)cc1` (stereo not given), the growth is 13% (inactive). As for `Cn1c2ccc(Cl)cc2c2nn(C(=O)c3ccccc3)c(=O)nc21`, the growth is 104% (inactive).

For `NC(=O)c1cc(I)ccc1NC(=O)COc1ccc(Cl)cc1Cl`, the growth was 90.7% (inactive). Same read-out and setting: then `CCCN1CCN(c2ccc3nc(-c4ccc5nc(-c6ccc(C(F)(F)F)cc6)[nH]c5c4)[nH]c3c2)CC1`, with -83.3% (active).

Consider `O=C(CC(O)c1ccccc1)Nc1ccccn1` (stereo not given), for which the growth is 97.6% (inactive). Take `O=C1c2ccccc2-c2cn(Cc3ccccc3)c3cccc(c23)C1c1cccnc1` (stereo not given): the growth is 27.9% (inactive).

As to `C[C@]1(CO)C[C@@H](O)C[C@]2(C)[C@@H]1CC[C@@]13C[C@@H]4[C@@H](C[C@H]12)[C@]4(C)C3`, the growth is 89.3% (inactive). For `NC(=O)c1cc(I)ccc1NC(=O)COc1ccccc1`, the growth was 19% (inactive). `Cc1ccc(N(CSc2ccc(Cl)cc2)CSc2ccc(Cl)cc2)cc1`: the growth is 38.9% (inactive). For the compound `COc1cccc(OC)c1OC(=O)c1ccccc1`, the growth is 103% (inactive). The same measure, in the same setting: then `COc1cc(-c2nc(SC(C)C)nc(Nc3cccc(C)c3)c2C#N)cc(OC)c1OC`, with 115% (inactive).

For the compound `Cc1ccc(S(=O)(=O)N2CCc3ccc(O)c4c3C2CCc2ccccc2-4)cc1` (stereo not given), the growth was 108% (inactive). Still for that read-out and setting: the value for `COc1cc(CNCCCN2C(=O)c3ccc4c5c(ccc(c35)C2=O)C(=O)N(CCCNCc2cc(OC)c(OC)c(OC)c2)C4=O)cc(OC)c1OC` was -61.8% (active). The same measure, in the same setting: then `COC(=O)c1ccc(C(=O)Nc2ccccc2N)cc1`, with 75.4% (inactive); and `COc1c(Cl)ccc2c(-c3nc4cc(Cl)c(F)cc4s3)cc(=O)oc12`, with 88.4% (inactive). As to `COc1ccc(-c2nc3sc(C)nn3c2-c2nc3cc(C)c(C)cc3[nH]2)cc1`, the growth is 97.5% (inactive). Same read-out and setting: then `COc1cc(/C=C/C(=O)C(=Cc2ccc(F)c(F)c2)C(=O)/C=C/c2ccc(O)c(OC)c2)ccc1O`, with -76.5% (active); and `O=C1/C(=C/c2ccc(Cl)cc2)N=C(c2ccccc2)N1CCc1cccs1`, with 28.5% (inactive). On the same count and under the same terms, the value for `CC(C)(C)CC(C)(C)N(CSc1ccc(Cl)cc1)CSc1ccc(Cl)cc1` was 25.5% (inactive); that for `CC(=O)OC[C@H](O)[C@@]1(O)CC[C@H]2[C@@H]3CCC4=CC(=O)CC[C@]4(C)[C@H]3[C@@H](O)C[C@@]21C` was 98.4% (inactive); that for `Cc1ccccc1-n1nnc(C(=O)Nc2ccc(-c3ccccc3)cn2)c1C` was 31.3% [50 µM] (inactive). Consider `C=C1CC[C@@H]2[C@@](C)(CCC[C@]2(C)C(=O)O)[C@@H]1CC[C@H](CO)CCO`, for which the growth is 107% (inactive).

With `O=C(c1cnn2c1NC(c1ccc(F)cc1)C2)N1CCCCC1` (stereo not given), the growth is 98.2% (inactive). For `COc1cc(/C=C/C(=O)CC(=O)/C=C/c2cc(Br)c(OC)c(OC)c2)cc(Br)c1OC`, the growth was 98.3% (inactive). For `CCCCNNC(=O)c1ccc(Br)cc1`, the growth was 19.5% (inactive). Consider `NC(=S)N/N=C1\c2ccccc2-c2c(F)c(F)c(F)c(F)c21`, for which the growth was 5.16% (active). As to `CCC(C)Oc1cc(/C=N/NC(=O)c2cnn3c2NC(c2ccccc2)C3)ccc1OC` (stereo not given), the growth is 22% (inactive). In the case of `COc1cc(OCc2cccc(-c3ccc(C(O)c4nccs4)cc3)c2C)cc(OC)c1C=O` (stereo not given), the growth is 23.1% (inactive).

In another experiment the test system is HCC-2998 colon. Described as above. The following applies: 10 µM unless noted.
With `Nc1nc(-c2ccnc(Cl)c2)nn1-c1nc2ccccc2s1`, the growth was 104% (inactive). The same measure, in the same setting: then `Cc1nc2cc(Nc3nc(NCCO)nc(Nc4ccc(F)cc4)n3)ccc2n1Cc1ccccc1`, with 106% (inactive); and `CCC12CCC3c4ccc(O)cc4CCC3C1CC(O)C2O` (stereo not given), with 75.9% (inactive). On the same count and under the same terms, the value for `O=c1c2c(=NCCN3CCCC3)cc3c(=O)n(CCCN4CCOCC4)c(=O)c4ccc(c(O)n1CCCN1CCOCC1)c2c4-3` was -45.8% (active). The same measure, in the same setting: then `Nc1cc2[nH]c(=O)c3ccccc3c2cc1Br`, with 69.5% (inactive); and `O=C1N/C(=C\c2ccccc2)c2ncccc21`, with 109% (inactive). In the case of `O=C1/C(=C/c2ccccc2F)CNC/C1=C\c1ccccc1F`, the growth is -89.2% (active).

`COc1ccc(NC(=O)c2ccc3c(c2)nc(-c2ccc(Cl)cc2)n3-c2cc(C(C)(C)C)[nH]n2)cc1`: the growth was 112% (inactive). On the same count and under the same terms, the value for `Cc1ccc(S(=O)(=O)N2CCc3ccc(O)c4c3C2Cc2ccc3c(c2-4)OCO3)cc1` (stereo not given) was -25.8% (active).

With `Cn1c2ccc(Cl)cc2c2nn(C(=O)c3ccccc3)c(=O)nc21`, the growth is 111% (inactive). `NC(=O)c1cc(I)ccc1NC(=O)COc1ccc(Cl)cc1Cl`: the growth is 95.3% (inactive). Still for that read-out and setting: then `CCCN1CCN(c2ccc3nc(-c4ccc5nc(-c6ccc(C(F)(F)F)cc6)[nH]c5c4)[nH]c3c2)CC1`, with -89.8% (active); and `O=C(CC(O)c1ccccc1)Nc1ccccn1` (stereo not given), with 102% (inactive). On to `O=C1c2ccccc2-c2cn(Cc3ccccc3)c3cccc(c23)C1c1cccnc1` (stereo not given), for which the growth was 56.4% (inactive).

In the case of `C[C@]1(CO)C[C@@H](O)C[C@]2(C)[C@@H]1CC[C@@]13C[C@@H]4[C@@H](C[C@H]12)[C@]4(C)C3`, the growth is 119% (inactive). On to `NC(=O)c1cc(I)ccc1NC(=O)COc1ccccc1`, for which the growth was 13.9% (inactive).

On to `Cc1ccc(N(CSc2ccc(Cl)cc2)CSc2ccc(Cl)cc2)cc1`, for which the growth was 88.1% (inactive). Turning to `COc1cccc(OC)c1OC(=O)c1ccccc1`, the growth was 94.3% (inactive). The same measure, in the same setting: then `COc1cc(-c2nc(SC(C)C)nc(Nc3cccc(C)c3)c2C#N)cc(OC)c1OC`, with 116% (inactive); and `Cc1ccc(S(=O)(=O)N2CCc3ccc(O)c4c3C2CCc2ccccc2-4)cc1` (stereo not given), with 104% (inactive); and `COc1cc(CNCCCN2C(=O)c3ccc4c5c(ccc(c35)C2=O)C(=O)N(CCCNCc2cc(OC)c(OC)c(OC)c2)C4=O)cc(OC)c1OC`, with -92.4% (active). Same read-out and setting: then `COC(=O)c1ccc(C(=O)Nc2ccccc2N)cc1`, with 85.8% (inactive).

Turning to `COc1c(Cl)ccc2c(-c3nc4cc(Cl)c(F)cc4s3)cc(=O)oc12`, the growth was 108% (inactive). On the same count and under the same terms, the value for `COc1ccc(-c2nc3sc(C)nn3c2-c2nc3cc(C)c(C)cc3[nH]2)cc1` was 106% (inactive). The same measure, in the same setting: the value for `COc1cc(/C=C/C(=O)C(=Cc2ccc(F)c(F)c2)C(=O)/C=C/c2ccc(O)c(OC)c2)ccc1O` was -71.9% (active); that for `O=C1/C(=C/c2ccc(Cl)cc2)N=C(c2ccccc2)N1CCc1cccs1` was 25.4% (inactive). On to `CC(C)(C)CC(C)(C)N(CSc1ccc(Cl)cc1)CSc1ccc(Cl)cc1`, for which the growth is 65.3% (inactive). On the same count and under the same terms, the value for `CC(=O)OC[C@H](O)[C@@]1(O)CC[C@H]2[C@@H]3CCC4=CC(=O)CC[C@]4(C)[C@H]3[C@@H](O)C[C@@]21C` was 103% (inactive). The same measure, in the same setting: then `Cc1ccccc1-n1nnc(C(=O)Nc2ccc(-c3ccccc3)cn2)c1C`, with 73.9% [50 µM] (inactive); and `C=C1CC[C@@H]2[C@@](C)(CCC[C@]2(C)C(=O)O)[C@@H]1CC[C@H](CO)CCO`, with 108% (inactive); and `O=C(c1cnn2c1NC(c1ccc(F)cc1)C2)N1CCCCC1` (stereo not given), with 113% (inactive). Same read-out and setting: the value for `COc1cc(/C=C/C(=O)CC(=O)/C=C/c2cc(Br)c(OC)c(OC)c2)cc(Br)c1OC` was 109% (inactive). With `CCCCNNC(=O)c1ccc(Br)cc1`, the growth was 61.4% (inactive). With `NC(=S)N/N=C1\c2ccccc2-c2c(F)c(F)c(F)c(F)c21`, the growth was 90.1% (inactive).

Consider `COc1c(O)c2c3c(c1OC)-c1ccccc1CC3N(S(=O)(=O)c1ccc(C)cc1)CC2` (stereo not given), for which the growth was 89.6% (inactive). Take `CN1CCN(C)c2cncc(Br)c2C1=O`: the growth is 98% (inactive). Still for that read-out and setting: the value for `CCC(C)Oc1cc(/C=N/NC(=O)c2cnn3c2NC(c2ccccc2)C3)ccc1OC` (stereo not given) was 72.3% (inactive). `COc1cc(OCc2cccc(-c3ccc(C(O)c4nccs4)cc3)c2C)cc(OC)c1C=O` (stereo not given): the growth is 73.9% (inactive).

The values are drawn from PubChem BioAssay (NCI).
